Data taken from PubChem BioAssay (NCATS).
Results filed as inconclusive are left out. Unmarked numbers belong to inactive results. The source made the active and inactive calls. Calls follow the shape of the dose curve; as a rule, active = well fitted curve in the direction sought with a large enough effect in the signal ratio, with a control signal flat (not every such curve was filed as active); inconclusive = small, poorly fitted or top-dose-only effect, or effect the other way, or a change in a side signal; inactive = no such curve, though single readings can be large or run the other way; the % refers to the signal ratio.

Each compound was assayed against Peroxisome proliferator-activated receptor gamma (Homo sapiens) (UniProt P37231) (assay: qHTS assay for small molecule agonists of peroxisome proliferator-activated receptor gamma signaling (AID 588536)). Conditions: HEK293 PPARg-UAS-bla, beta-lactamase ratio, 16 h, percent of rosiglitazone response, DMSO as zero; series mostly up to 76.7 µM; activation: at the top concentration.
Sequence of Peroxisome proliferator-activated receptor gamma (Homo sapiens) (P37231 whole entry, looked up): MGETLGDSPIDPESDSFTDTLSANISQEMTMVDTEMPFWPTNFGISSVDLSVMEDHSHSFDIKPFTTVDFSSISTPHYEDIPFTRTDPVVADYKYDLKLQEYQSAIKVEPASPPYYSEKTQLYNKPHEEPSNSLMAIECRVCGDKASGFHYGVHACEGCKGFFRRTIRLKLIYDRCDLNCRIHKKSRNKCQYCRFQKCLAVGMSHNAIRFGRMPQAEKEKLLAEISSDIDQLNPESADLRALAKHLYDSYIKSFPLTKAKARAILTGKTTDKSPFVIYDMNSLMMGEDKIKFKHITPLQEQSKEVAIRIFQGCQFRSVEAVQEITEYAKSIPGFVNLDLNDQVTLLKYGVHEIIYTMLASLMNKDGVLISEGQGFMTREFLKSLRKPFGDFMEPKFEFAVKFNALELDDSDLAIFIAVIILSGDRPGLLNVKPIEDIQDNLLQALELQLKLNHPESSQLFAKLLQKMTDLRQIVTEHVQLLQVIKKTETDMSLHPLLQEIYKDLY
Description: NIH Chemical Genomics Center [NCGC] U.S. Environmental Protection Agency [EPA] National Institutes of Environmental Health Sciences [NIEHS] National Toxicology Program [NTP] NCGC Assay Overview The Peroxisome proliferator-activated receptors (PPARs) are lipid-activated transcription factors of the nuclear receptor superfamily with three distinct subtypes namely PPAR alpha, PPAR delta (also called PPAR beta) and PPAR gamma. All these subtypes heterodimerizes with Retinoid X receptor (RXR) and these heterodimers regulate transcription of various genes. PPAR-gamma (glitazone receptor) agonists have been used in the treatment of type 2 diabetes and dyslipidaemia. It is involved in the regulation of glucose and lipid metabolism. PPAR-gamma activates certain genes like Paraoxonase 1 which is responsible for hydrolyzing organophosphates. PPAR-gamma agonists may also be therapeutically important in the treatment of coronary artery disease, obesity and cancer and atherosclerosis.
NCGC Assay Protocol Summary Using a beta-lactamase reporter-gene under control of Peroxisome Proliferator-Activated-gamma (PPAR-gamma) response element, a cell-based assay [GeneBLAzer PPAR-gamma-UAS-bla assay developed by Invitrogen] was used to measure PPAR-gamma ligands signaling. GeneBLAzer PPAR-gamma-UAS-bla-HEK293 cells were used with assay medium containing 1% charcoal/dextran treated FBS. The assay was performed in clear bottom black Greiner 1536-well plates. Rosiglitazone was used in the screen as the positive control. Library compounds were measured for their ability to stimulate the reporter gene activity. Compounds were screened in a titration series in 1536-well format. The fluorescence intensity (405 nm excitation, 460/530 nm emission) was measured using an EnVision plate reader. Data was normalized relative to Rosiglitazone control (2 uM, 100%), and DMSO only wells (basal, 0%). Concentration-response titration points for each compound were fitted to the Hill equation yielding concentrations of half-maximal stimulation (EC50) and maximal response (efficacy) values. qHTS protocol for PPAR-gamma beta-lactamase assay in agonist mode [Step] [Parameter] [Value] [Description] 1. Reagent; 6 uL; 3000 cells/well 2. Incubation; 37 C for 6 - 6.5 hrs 3. Compounds; 23 nL; 0.59 nM to 92 uM 4. Controls (Rosiglitazone); 23 nL, - One column with dose response, start 19 uM, 1:3 dilutions in duplicates - Final concentrations of 2 uM and 0.5 uM in two columns 5. Incubation; 37 C for 16 hrs 6. Detection reagent; 1 uL of CCF4-dye 7. Incubation; RT for 2 hrs 8. Detection; Fluorescence; Envision plate reader

| Compound | outcome | activation |
| --- | --- | --- |
| NC(=Nc1ccccc1)Nc1ccccc1 | inactive |  |
| COc1cc(Cc2cnc(N)nc2N)cc(OC)c1OC |  | -1.94% |
| O=c1[nH]c(=O)n([C@H]2C[C@H](O)[C@@H](CO)O2)cc1Br |  | -1.15% |
| O=C(O)CCCCCCCC(=O)O |  | 4.69% |
| COc1ccc(CN(CCN(C)C)c2ccccn2)cc1 |  | -5.54% |
| CCCCOCCOCCOCc1cc2c(cc1CCC)OCO2 |  | 6.34% |
| CC(=O)Nc1nnc(S(N)(=O)=O)s1 |  | -4.23% |
| C[C@]12CCC(=O)C=C1CC[C@@H]1[C@@H]2C(=O)C[C@@]2(C)[C@H]1CC[C@]2(O)C(=O)CO |  | -2.81% |
| NC(=O)N1c2ccccc2C=Cc2ccccc21 | inactive |  |
| Cc1ccc(S(=O)(=O)NC(=O)NN2CCCCCC2)cc1 |  | 3.56% |
| C[C@]12C=CC(=O)C=C1CC[C@H]1[C@@H]3C[C@@H](O)[C@](O)(C(=O)CO)[C@@]3(C)C[C@H](O)[C@@]12F |  | 10% |
| CN=C(NC#N)NCCSCc1nc[nH]c1C |  | 2.91% |
| CCCCNC(=O)NS(=O)(=O)c1ccc(C)cc1 | inactive |  |
